# Experiments:
# [1] = molecular target: T1, Inhibitor of nuclear factor kappa-B kinase subunit epsilon (Homo sapiens) (UniProt Q14164); settings: at 1 µM;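 further: reported values are averaged percent inhibition figures against human IKKε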
# T1 sequence (whole entry): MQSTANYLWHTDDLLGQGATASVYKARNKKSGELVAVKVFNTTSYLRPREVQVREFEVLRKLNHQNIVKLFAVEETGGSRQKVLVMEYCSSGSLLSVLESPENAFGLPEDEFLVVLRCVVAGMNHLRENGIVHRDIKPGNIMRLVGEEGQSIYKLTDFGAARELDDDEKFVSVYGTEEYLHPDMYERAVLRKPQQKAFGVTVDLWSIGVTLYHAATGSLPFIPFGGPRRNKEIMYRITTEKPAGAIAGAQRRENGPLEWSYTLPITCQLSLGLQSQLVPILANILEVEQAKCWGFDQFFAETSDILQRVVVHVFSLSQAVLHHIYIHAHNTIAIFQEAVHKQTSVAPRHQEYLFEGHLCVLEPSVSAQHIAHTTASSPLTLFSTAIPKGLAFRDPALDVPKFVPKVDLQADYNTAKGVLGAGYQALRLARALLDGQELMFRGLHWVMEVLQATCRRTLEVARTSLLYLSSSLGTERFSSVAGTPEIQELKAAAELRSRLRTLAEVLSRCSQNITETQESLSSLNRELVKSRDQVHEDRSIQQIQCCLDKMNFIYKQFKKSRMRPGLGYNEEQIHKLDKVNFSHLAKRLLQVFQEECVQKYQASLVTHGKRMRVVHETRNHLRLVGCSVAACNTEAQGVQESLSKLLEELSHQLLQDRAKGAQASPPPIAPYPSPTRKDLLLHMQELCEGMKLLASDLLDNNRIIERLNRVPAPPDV
# [2] = molecular target: T2, Serine/threonine-protein kinase Nek1 (Homo sapiens) (UniProt Q96PY6); settings: at 0.1 µM
# T2 sequence (whole entry): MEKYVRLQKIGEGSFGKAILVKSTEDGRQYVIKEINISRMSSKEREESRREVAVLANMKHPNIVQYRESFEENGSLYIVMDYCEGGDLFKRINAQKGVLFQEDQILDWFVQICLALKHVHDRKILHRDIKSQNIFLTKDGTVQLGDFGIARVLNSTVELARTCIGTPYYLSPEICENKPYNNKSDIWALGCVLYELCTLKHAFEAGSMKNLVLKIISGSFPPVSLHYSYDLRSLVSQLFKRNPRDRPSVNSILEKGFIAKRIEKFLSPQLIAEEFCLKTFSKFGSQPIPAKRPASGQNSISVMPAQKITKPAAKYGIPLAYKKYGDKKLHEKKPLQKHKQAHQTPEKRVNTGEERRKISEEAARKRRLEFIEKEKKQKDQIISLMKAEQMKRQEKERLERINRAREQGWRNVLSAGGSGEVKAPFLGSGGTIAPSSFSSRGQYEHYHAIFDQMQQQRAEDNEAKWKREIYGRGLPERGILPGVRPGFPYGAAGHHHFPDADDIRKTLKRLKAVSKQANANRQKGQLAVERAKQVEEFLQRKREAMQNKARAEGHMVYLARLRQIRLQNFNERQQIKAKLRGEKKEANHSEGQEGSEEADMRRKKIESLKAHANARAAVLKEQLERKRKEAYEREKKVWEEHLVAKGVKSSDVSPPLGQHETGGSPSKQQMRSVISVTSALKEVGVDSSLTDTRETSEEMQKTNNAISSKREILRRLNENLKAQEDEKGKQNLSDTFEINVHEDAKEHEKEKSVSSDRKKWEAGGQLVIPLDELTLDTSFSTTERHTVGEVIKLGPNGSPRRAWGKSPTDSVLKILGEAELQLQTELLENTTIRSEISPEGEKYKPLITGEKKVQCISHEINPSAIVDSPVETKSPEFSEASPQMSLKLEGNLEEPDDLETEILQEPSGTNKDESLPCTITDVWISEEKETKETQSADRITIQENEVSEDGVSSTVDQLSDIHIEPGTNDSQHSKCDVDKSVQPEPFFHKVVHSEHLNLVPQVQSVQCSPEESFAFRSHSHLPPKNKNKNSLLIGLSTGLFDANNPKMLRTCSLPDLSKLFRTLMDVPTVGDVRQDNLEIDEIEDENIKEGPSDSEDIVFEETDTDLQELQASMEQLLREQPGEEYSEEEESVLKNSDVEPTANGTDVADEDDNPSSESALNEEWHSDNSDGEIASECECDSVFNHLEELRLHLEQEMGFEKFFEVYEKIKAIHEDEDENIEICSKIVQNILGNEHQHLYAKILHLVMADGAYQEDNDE
# [3] = molecular target: T2, Serine/threonine-protein kinase Nek1 (Homo sapiens); settings: at 1 µM
# [4] = molecular target: T3, Serine/threonine-protein kinase Nek2 (Homo sapiens) (UniProt P51955); settings: at 0.1 µM
# T3 sequence (whole entry): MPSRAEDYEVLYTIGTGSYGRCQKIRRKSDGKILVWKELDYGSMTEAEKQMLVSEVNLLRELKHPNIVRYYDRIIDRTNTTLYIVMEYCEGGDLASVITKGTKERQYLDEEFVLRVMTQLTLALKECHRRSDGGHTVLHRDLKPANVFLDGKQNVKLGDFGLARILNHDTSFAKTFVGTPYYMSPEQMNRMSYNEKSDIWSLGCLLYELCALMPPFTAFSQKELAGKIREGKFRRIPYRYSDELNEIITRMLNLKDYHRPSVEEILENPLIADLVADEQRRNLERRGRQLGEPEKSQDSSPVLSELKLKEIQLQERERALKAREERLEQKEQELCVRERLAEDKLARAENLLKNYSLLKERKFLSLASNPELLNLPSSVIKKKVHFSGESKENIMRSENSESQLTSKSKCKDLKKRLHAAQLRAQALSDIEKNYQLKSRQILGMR
# [5] = molecular target: T3, Serine/threonine-protein kinase Nek2 (Homo sapiens); settings: at 1 µM
# [6] = molecular target: Serine/threonine-protein kinase Nek6 (Homo sapiens) (UniProt Q9HC98); settings: at 0.1 µM
# Serine/threonine-protein kinase Nek6 (Homo sapiens), sequence (Q9HC98 whole entry): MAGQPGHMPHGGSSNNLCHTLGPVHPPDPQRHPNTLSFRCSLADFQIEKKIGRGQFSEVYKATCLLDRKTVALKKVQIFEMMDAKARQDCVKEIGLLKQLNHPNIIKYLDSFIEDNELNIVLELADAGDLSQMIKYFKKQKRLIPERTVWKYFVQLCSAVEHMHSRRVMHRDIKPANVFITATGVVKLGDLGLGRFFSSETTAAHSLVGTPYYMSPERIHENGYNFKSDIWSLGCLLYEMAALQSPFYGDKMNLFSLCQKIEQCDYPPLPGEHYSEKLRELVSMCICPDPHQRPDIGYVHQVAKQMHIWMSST
# [7] = molecular target: Serine/threonine-protein kinase Nek6 (Homo sapiens) (UniProt Q9HC98); settings: at 1 µM
# [8] = molecular target: Serine/threonine-protein kinase Nek7 (Homo sapiens) (UniProt Q8TDX7); settings: at 0.1 µM
# Serine/threonine-protein kinase Nek7 (Homo sapiens), sequence (Q8TDX7 whole entry, looked up): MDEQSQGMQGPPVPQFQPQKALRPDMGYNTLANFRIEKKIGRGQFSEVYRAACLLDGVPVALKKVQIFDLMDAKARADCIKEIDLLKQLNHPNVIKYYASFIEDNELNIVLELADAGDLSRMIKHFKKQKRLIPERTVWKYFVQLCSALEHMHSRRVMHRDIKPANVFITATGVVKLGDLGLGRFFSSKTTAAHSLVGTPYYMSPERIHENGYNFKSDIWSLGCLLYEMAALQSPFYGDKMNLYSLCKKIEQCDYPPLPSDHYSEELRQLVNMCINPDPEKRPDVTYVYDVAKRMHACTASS
# [9] = molecular target: Serine/threonine-protein kinase Nek7 (Homo sapiens) (UniProt Q8TDX7); settings: at 1 µM
# [10] = molecular target: T4, Serine/threonine-protein kinase Nek9 (Homo sapiens) (UniProt Q8TD19); settings: at 0.1 µM
# T4 sequence (whole entry): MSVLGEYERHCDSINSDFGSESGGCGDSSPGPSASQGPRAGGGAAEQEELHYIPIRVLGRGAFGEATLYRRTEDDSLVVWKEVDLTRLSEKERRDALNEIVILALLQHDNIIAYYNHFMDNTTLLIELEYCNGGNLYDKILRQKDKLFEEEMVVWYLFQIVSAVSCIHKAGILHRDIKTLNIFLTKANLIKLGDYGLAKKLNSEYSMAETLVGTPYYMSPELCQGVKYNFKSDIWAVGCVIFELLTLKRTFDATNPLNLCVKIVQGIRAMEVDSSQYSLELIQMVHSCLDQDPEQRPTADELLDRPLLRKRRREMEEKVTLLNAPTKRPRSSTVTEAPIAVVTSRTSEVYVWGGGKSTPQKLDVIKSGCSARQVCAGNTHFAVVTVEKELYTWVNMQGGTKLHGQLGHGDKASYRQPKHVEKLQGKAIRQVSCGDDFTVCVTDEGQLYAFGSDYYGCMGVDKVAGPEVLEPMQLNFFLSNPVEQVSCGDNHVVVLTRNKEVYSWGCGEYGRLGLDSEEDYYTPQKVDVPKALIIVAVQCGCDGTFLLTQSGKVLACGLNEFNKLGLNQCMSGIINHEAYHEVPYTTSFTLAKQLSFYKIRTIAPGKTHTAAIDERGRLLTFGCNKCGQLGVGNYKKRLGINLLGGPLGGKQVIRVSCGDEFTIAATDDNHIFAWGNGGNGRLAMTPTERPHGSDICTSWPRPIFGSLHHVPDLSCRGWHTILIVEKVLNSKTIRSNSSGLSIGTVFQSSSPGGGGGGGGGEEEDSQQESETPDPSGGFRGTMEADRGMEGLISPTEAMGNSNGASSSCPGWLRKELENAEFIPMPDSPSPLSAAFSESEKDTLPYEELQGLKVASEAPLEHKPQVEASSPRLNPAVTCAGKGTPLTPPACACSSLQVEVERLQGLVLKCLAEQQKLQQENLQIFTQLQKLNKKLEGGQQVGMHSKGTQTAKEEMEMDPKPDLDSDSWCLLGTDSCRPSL
# [11] = molecular target: T4, Serine/threonine-protein kinase Nek9 (Homo sapiens); settings: at 1 µM
# [12] = molecular target: Serine/threonine-protein kinase PLK1 (Homo sapiens) (UniProt P53350); settings: at 0.1 µM
# Serine/threonine-protein kinase PLK1 (Homo sapiens), sequence (P53350 whole entry): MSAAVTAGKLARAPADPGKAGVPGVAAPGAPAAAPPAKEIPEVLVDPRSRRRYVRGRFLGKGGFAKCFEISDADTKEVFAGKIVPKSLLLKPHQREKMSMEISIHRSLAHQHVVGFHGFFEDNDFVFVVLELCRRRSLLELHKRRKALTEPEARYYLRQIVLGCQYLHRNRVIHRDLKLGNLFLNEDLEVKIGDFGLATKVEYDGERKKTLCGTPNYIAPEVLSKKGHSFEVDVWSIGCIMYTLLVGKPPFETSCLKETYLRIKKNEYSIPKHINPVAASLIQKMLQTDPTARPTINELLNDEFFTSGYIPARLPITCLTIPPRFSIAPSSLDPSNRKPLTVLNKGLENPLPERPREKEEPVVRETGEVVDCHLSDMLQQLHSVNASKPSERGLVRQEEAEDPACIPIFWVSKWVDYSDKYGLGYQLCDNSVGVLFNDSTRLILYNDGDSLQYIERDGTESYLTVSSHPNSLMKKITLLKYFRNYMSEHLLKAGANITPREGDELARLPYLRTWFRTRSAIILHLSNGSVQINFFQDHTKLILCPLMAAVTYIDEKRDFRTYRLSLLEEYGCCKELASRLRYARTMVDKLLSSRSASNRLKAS
# [13] = molecular target: Serine/threonine-protein kinase PLK1 (Homo sapiens) (UniProt P53350); settings: at 1 µM
# [14] = molecular target: T5, Dual specificity protein kinase TTK (Homo sapiens) (UniProt P33981); settings: at 0.1 µM
# T5 sequence (whole entry): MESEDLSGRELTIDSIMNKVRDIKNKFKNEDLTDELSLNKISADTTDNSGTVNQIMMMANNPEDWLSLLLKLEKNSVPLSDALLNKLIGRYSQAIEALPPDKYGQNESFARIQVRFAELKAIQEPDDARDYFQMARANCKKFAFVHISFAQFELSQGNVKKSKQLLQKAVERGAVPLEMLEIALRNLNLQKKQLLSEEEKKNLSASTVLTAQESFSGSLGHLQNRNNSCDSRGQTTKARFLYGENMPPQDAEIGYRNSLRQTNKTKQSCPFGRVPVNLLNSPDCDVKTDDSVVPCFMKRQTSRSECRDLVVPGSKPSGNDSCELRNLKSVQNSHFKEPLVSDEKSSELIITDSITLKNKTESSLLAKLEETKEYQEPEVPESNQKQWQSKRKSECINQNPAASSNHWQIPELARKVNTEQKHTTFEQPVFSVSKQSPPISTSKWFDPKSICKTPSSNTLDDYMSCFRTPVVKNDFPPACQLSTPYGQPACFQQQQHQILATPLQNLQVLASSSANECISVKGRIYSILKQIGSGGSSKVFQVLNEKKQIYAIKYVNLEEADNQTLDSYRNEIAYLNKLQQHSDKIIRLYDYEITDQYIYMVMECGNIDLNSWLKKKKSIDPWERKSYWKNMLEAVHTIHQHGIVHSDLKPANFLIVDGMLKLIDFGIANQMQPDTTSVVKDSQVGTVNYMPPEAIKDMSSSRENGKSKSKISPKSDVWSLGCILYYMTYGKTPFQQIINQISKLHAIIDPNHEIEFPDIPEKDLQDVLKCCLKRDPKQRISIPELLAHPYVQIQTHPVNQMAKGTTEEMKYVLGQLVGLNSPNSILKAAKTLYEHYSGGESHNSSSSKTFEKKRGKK
# [15] = tested on: T6, Receptor-type tyrosine-protein kinase FLT3 (Homo sapiens), P36888 [D835Y]; settings: at 1 µM
# T6 sequence (whole entry): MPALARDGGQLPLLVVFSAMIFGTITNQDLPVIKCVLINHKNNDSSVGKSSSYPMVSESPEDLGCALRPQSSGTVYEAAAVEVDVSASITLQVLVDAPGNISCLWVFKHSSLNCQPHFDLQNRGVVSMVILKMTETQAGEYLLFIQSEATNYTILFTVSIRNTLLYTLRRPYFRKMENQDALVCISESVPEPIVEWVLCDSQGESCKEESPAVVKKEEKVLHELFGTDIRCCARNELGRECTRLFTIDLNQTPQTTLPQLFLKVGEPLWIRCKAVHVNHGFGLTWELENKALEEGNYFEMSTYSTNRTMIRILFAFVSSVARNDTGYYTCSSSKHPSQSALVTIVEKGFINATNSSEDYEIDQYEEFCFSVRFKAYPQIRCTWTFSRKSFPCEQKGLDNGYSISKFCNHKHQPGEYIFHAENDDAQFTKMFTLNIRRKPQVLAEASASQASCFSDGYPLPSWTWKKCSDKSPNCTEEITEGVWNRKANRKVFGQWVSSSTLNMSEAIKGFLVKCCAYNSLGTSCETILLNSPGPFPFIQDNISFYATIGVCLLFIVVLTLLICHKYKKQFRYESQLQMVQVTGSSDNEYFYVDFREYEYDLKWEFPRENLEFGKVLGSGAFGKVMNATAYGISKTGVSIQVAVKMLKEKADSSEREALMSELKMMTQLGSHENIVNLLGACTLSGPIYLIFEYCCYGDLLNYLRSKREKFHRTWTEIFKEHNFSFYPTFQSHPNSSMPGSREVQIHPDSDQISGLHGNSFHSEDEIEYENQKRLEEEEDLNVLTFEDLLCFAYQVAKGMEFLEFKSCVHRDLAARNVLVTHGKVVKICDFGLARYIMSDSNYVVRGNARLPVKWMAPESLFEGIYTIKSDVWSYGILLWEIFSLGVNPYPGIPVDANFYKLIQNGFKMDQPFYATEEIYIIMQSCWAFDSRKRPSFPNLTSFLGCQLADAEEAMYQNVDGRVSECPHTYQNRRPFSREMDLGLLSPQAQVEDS
# [16] = molecular target: Vascular endothelial growth factor receptor 3 (Homo sapiens) (UniProt P35916); settings: at 0.1 µM
# Vascular endothelial growth factor receptor 3 (Homo sapiens), sequence (P35916 whole entry): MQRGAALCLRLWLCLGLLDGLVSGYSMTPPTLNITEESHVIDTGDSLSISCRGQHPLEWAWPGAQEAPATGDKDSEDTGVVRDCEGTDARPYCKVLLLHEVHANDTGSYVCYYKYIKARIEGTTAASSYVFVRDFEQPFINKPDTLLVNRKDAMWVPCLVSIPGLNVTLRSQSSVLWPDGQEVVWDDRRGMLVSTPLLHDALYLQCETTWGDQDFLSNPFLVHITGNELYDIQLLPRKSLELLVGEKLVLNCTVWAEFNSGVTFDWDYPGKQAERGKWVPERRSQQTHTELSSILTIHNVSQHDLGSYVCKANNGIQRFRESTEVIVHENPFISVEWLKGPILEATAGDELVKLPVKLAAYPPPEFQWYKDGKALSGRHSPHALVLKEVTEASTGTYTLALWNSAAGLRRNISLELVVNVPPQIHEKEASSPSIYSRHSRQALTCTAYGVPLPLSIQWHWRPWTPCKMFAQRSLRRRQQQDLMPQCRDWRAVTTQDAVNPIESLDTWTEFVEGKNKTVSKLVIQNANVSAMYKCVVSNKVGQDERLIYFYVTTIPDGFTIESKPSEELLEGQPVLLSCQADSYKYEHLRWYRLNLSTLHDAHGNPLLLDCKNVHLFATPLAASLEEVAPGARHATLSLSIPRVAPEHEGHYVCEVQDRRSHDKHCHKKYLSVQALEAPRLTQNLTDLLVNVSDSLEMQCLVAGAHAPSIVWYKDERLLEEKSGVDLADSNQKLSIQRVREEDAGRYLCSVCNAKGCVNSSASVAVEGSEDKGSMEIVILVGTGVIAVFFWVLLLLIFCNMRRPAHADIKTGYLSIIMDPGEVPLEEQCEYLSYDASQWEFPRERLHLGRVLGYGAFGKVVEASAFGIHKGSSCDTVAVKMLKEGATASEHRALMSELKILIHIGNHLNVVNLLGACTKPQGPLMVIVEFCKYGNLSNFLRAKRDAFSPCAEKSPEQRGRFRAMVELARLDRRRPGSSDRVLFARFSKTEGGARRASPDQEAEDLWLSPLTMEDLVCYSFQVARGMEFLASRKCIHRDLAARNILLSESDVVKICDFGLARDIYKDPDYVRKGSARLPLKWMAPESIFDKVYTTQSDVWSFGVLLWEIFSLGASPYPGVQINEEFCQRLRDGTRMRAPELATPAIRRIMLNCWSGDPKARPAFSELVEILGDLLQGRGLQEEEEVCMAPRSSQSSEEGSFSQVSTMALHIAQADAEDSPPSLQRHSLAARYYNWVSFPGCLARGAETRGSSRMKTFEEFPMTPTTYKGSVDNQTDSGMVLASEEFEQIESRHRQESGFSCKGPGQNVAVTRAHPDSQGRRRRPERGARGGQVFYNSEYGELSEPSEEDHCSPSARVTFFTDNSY
# [17] = molecular target: Vascular endothelial growth factor receptor 3 (Homo sapiens) (UniProt P35916); settings: at 1 µM
# [18] = molecular target: Macrophage colony-stimulating factor 1 receptor (Homo sapiens) (UniProt P07333); settings: at 0.1 µM
# Macrophage colony-stimulating factor 1 receptor (Homo sapiens), sequence (P07333 whole entry): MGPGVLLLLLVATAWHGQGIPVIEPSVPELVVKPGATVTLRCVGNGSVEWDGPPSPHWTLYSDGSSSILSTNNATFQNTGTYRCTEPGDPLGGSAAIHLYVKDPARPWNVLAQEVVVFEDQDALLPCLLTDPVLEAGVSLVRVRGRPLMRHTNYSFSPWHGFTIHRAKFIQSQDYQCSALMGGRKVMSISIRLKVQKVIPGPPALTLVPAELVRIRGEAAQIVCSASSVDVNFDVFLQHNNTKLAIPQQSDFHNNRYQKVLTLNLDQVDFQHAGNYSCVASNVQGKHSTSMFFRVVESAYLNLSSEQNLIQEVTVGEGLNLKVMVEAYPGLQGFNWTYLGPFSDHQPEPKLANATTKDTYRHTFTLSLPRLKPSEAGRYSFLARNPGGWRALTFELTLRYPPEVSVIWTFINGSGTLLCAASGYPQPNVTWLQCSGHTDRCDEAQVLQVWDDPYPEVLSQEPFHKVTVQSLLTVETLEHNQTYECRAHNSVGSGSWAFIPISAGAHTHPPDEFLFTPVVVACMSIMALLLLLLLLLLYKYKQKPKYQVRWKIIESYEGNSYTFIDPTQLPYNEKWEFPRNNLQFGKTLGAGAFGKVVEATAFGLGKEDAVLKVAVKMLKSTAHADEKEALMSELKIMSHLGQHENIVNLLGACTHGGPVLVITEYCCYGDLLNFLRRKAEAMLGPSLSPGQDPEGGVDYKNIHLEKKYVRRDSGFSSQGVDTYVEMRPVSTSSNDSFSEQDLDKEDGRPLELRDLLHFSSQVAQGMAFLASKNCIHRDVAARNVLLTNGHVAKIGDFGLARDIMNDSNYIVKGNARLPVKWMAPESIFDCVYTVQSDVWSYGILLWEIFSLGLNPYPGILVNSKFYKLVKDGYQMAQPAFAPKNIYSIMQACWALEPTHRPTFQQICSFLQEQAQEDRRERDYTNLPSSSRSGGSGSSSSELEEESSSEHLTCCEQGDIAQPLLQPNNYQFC
# [19] = molecular target: Macrophage colony-stimulating factor 1 receptor (Homo sapiens) (UniProt P07333); settings: at 1 µM
# [20] = molecular target: Tyrosine-protein kinase Fyn (Homo sapiens) (UniProt P06241); settings: at 0.1 µM
# Tyrosine-protein kinase Fyn (Homo sapiens), sequence (P06241 2-537 limits assumed): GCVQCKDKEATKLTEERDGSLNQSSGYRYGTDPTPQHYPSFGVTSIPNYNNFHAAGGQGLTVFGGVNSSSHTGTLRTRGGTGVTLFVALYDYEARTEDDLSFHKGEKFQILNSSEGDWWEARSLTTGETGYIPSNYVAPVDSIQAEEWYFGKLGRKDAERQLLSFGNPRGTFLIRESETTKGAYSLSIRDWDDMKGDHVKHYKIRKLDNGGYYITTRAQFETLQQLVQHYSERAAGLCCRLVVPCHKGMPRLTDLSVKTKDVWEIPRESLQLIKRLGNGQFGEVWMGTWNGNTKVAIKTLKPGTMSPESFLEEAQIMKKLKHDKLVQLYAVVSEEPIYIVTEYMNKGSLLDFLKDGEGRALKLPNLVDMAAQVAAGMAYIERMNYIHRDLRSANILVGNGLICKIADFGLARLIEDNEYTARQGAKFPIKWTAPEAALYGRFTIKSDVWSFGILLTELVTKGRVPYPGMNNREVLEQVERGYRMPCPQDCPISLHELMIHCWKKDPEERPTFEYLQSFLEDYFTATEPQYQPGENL
Structure (SMILES),inhibition [1] [%],inhibition [2] [%],inhibition [3] [%],inhibition [4] [%],inhibition [5] [%],inhibition [6] [%],inhibition [7] [%],inhibition [8] [%],inhibition [9] [%],inhibition [10] [%],inhibition [11] [%],inhibition [12] [%],inhibition [13] [%],inhibition [14] [%],inhibition [15] [%],inhibition [16] [%],inhibition [17] [%],inhibition [18] [%],inhibition [19] [%],inhibition [20] [%]
NC(=O)c1ccc2c(-c3ccnc(NCCCO)n3)c(-c3ccc(F)cc3)nn2c1,3.59,2.6,3.93,5.07,6.59,1.23,-0.99,6.38,4.14,5.71,5.15,3.87,4.03,14,-0.97,2.83,1.06,5.2,8.64,2.14
COc1cc(N2CCN(C(C)C)CC2)ccc1Nc1nc(Nc2cccc(F)c2C(=O)O)c2cc[nH]c2n1,7.25,2.08,5.01,5.22,3.86,2.61,5.14,3.58,3.43,9.89,4.56,6.28,29.6,62.3,12.6,2.54,-0.47,2.82,2.24,-0.12
CCN1CCC(C(=O)Nc2n[nH]c3nnc(-c4cccc(F)c4F)cc23)CC1,-0.18,-1.35,-0.79,-0.66,-0.65,1.25,-1.06,-0.06,-1.15,4.77,3.91,-0.35,-0.89,-0.14,1.33,1.09,0.68,-1.42,7.94,1.4
NS(=O)(=O)c1ccc(N/N=C2\C(=O)Nc3ccc(C(=O)NCc4ccncc4)cc32)cc1,49.1,1.96,4.03,4.39,3.78,3.86,5.08,3.8,4.4,9.13,9.05,3.77,2.52,37.6,34.3,16.7,48.7,3.12,8.74,9.13

# Reference: ChEMBL document CHEMBL1961873, “Compounds: GSK PKIS; Assays: Nanosyn kinase panel” (2012)
